Rows were chosen to be rich in hits. Some 13% of all compounds tested hit in one or more screens of this group.
HCV inh: blocks hepatitis C virus; Huh7.5.1 HCVcc-Cre infection, luciferase reporter, 44 h; Potency, µM (highest dose often 41.8 µM), for inactives: at the top dose activity change, negative = inhibition, usual class: inhibitors; hit rate 3.4% among 340,000; AID 651820; active = well fitted inhibition curve with a large enough effect; inconclusive = small, poorly fitted or top-dose-only effect, or another doubt; inactive = no such curve, though single readings can be large or run the other way; also: potency is read from the fitted curve at half-maximal effect; % is scaled to controls: 0 for no effect and ±100 for the full control effect
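Whole-lifecycle infectious HCVcc-Cre system; cells 1,000/well, compound then virus (~0.5 moi) added 4 h after plating, 44 h culture. Luciferase read 15 sec following 15 min substrate incubation, room temp.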
FMDV antiviral: foot and mouth disease virus antiviral activity; FMDV antiviral cell-based qHTS; Potency, µM (series often up to 57.9 µM), without a hit: at the top dose activity change, negative = inhibition, hits mostly inhibitors; hit rate 1.2% among 410,000; AID 1159524; calls by dose curve; tested in HEK293T cells; also: read-out not given here; potency is read from the fitted curve at half-maximal effect; % is scaled to controls: 0 for no effect and ±100 for the full control effect; nearly all actives have a fitted effect of over 45% in size
Shiga toxin inh: Shiga toxin inhibition | inhibition, % at 38.7 µM | AID 2315 | hit rate 9.2% among 290,000 | Vero cells, Shiga toxin protein synthesis inhibition reporter; in the data active = inhibition mostly above about 28%, no sharp cut-off; inactive = mostly below about 43%; also: 0% is about no effect
Cycloheximide cs: counter-screen for Shiga toxin inhibitors: cycloheximide protein synthesis inhibition. cell reporter, cycloheximide protein synthesis inhibition counterscreen. max response, %. hit rate 12% among 300,000. AID 2314; in the data active = max response mostly above about 13%, no sharp cut-off; inactive = mostly below about 14%; also: read at 38.3 µM for the half of the compounds with a filed dose; 0% is about no effect
LASV entry inh: Lassa virus entry inhibition; AID 540256; Potency, µM (top dose mostly 37.9 µM), for inactives: at the highest dose activity change, negative = inhibition, usual class: inhibitors; Lassa virus pseudotype entry inhibition, cell reporter; hit rate 1.2% among 300,000; calls by dose curve; tested in HEK293 cells; also: potency is read from the fitted curve at half-maximal effect; % is scaled to controls: 0 for no effect and ±100 for the full control effect; nearly all actives have a fitted effect of over 50% in size
MARV entry inh: inhibitors of Marburg virus binding or cell entry | hit rate 1.8% among 300,000 | Potency, µM (doses to about 37.8 µM), inactives show at the highest dose activity change, negative = inhibition, hits mostly inhibitors | AID 540276 | Marburg virus pseudotyped entry inhibition, cell reporter; calls by dose curve; tested in HEK293 cells; also: potency is read from the fitted curve at half-maximal effect; % is scaled to controls: 0 for no effect and ±100 for the full control effect
* marks the source's active call; other numbers are inactive results; ? = inconclusive; . = no result given; [ ] = another dose, or the depositor's remark.

SMILES	HCV inh	FMDV antiviral	Shiga toxin inh	Cycloheximide cs	LASV entry inh	MARV entry inh
N#Cc1ccc[n+](CC(=O)c2ccc(NC(=O)c3ccccc3)cc2)c1	-3%	33%	32*	14	.	.
O=C(O)c1cccc(CSc2nnc(-c3ccco3)o2)c1	15%	.	21	9	-17%	-23%
Cc1ccccc1NC(=O)c1ccc2c(c1)N(C)CCS2	?	44%	32*	28*	.	.
Cc1cc(C)n(-c2ccc(C(=O)OC(C)C)cc2)n1	1%	.	15	20*	?	5%
COc1ccc(/C=N/NC(=O)CSCc2ccc([N+](=O)[O-])cc2)cc1OC	19%	-20%	-17	2	?	11%
COc1ccccc1N1CCN(Cc2nc(N)nc(Nc3ccc(C)cc3)n2)CC1	-18%	?	15	18	?	?
C/C(=N/NS(=O)(=O)c1ccc(Br)cc1)c1ccc(NC(=O)c2ccc(C)o2)cc1	-6%	76%	78*	48*	-1%	?
Cn1c(=O)c2c(nc(Br)n2Cc2ccccc2Cl)n(C)c1=O	?	?	-9	-1	-12%	?
CN(C)c1cccc(NC(=O)c2ccco2)c1	12%	32%	26	18	4%[46.1 µM]	17%[46.1 µM]
CCCN(CCC)C(=O)c1ccccc1C(=O)N(CCC)CCC	-2%	0%	-3	-3	-15%	-1%
O=C(NCC1COc2ccccc2O1)c1cccs1 (centres undefined)	10%	22%	72*	40*	22%[46.1 µM]	6%[46.1 µM]
Cn1c(SCc2ccccc2Cl)nnc1-c1cnccn1	8%	66%	133*	24*	?	8%
CCCCc1c(O)nc(SCC(=O)N2CCOCC2)n(-c2ccc(OC)cc2)c1=O	2%	2%	-13	-5	0%	4%[46.1 µM]
CC(=O)Oc1cc2c(cc1Cl)C1(CC(c3ccccc3Cl)O2)CC(C)(C)NC(=S)N1 (centres undefined)	10µM*	?	-12	-3	?	?
COc1ccccc1Nc1ccc(S(=O)(=O)N2CCCCC2)cc1[N+](=O)[O-]	12%	-25%	-10	-3	-2%	-1%
CCc1nnc(NC(=O)COc2ccc3c(c2)OCO3)s1	16%	19%	3	-1	-9%[46.1 µM]	11%[46.1 µM]
Nc1ccc2nc(-c3cccnc3)[nH]c2c1	11%	56%	13	15*	?	?
COC(=O)c1cc(OC)c(OC)cc1NCC(=O)Nc1cccc(C(F)(F)F)c1	?	?	1	-3	-11%	10µM*
Cc1c(C(=O)N2CCCCC2)oc2ccc(S(=O)(=O)N3CC(C)CC(C)C3)cc12 (centres undefined)	?	?	-7	-5	?	11µM*
O=C(c1ccco1)N1CCCC(Nc2ccc3c(c2)OCCO3)C1 (centres undefined)	-2%	43%	85*	43*	0%[46.1 µM]	5%[46.1 µM]
COc1cccc(Cn2c(=O)c(C)nc3cnc(N4CCNCC4)nc32)c1	.	-5%	.	.	.	.
O=c1ccc(/C=C/c2ccccc2)nn1Cc1ccccc1	9%	-24%	-8	-6	?	-1%[46.1 µM]
O=C(COC(=O)c1ccc(N2CCCC2=O)cc1)c1ccccc1	2%	27%	83*	31*	6%	17%[46.1 µM]
COc1cccc(NC(=O)c2cccc(C(=O)Nc3cccc(OC)c3)n2)c1	.	-5%	-3	4	?	14%
COc1ccc(NS(=O)(=O)c2cnc[nH]2)cc1	-6%	3%	-9	-3	-2%	2%[46.1 µM]
SMILES	HCV inh	FMDV antiviral	Shiga toxin inh	Cycloheximide cs	LASV entry inh	MARV entry inh
O=[N+]([O-])c1nn(-c2cccc(Cl)c2)n(O)c1=NCc1cccnc1	?	-9%	13	23*	1%	?
COc1ccc(C)cc1NC(=O)c1ccc2c(c1)CCN2S(=O)(=O)c1ccc(Cl)cc1	.	-23%	.	.	-18%[46.1 µM]	?
Cc1cc(=O)[nH]c(N/N=C/c2ccc(Br)s2)n1	-19%	-11%	29	27*	-1%	?
N#Cc1ccccc1COC(=O)c1ccc(Br)o1	2%	26%	55	26*	?	-16%[46.1 µM]
COC(=O)N=Nc1c(O)n(Cc2ccccc2)c2ccccc12	-24%	0%	13	-2	-12%	0%
CCOC(=O)c1c(C)[nH]c(C)c1S(=O)(=O)NCC(=O)NCc1cccc(Br)c1	.	18%	.	.	5%[46.1 µM]	.
O=C(NC(=S)N1CCc2ccccc21)c1ccccc1Br	7%	7%	96*	25*	0%	5%
CCc1cc(C(=O)NNC(=S)Nc2cc(C)ccc2C)cs1	?	17%	20	5	22%	?
CCOc1ccccc1-c1nc(-c2ccc(C)nc2OC)no1	?	45%	92*	44*	-22%	?
Nc1nc(SCc2ccc(F)cc2)n[nH]1	9%	-6%	.	9	.	.
CN(C)S(=O)(=O)c1cccc(C(=O)Nc2cc(Cl)ccc2O)c1	?	-18%	34	40*	-26%	3%
COc1ccc(S(=O)(=O)N2N=C(c3ccc(NS(C)(=O)=O)cc3)CC2c2ccco2)cc1 (centres undefined)	4%	-7%	23	6	0.65µM*	10%
Cc1cc(C)cc(NS(=O)(=O)c2cnc(Cl)c(Cl)c2)c1	11µM*	14%	-16	0	1%	2%
CCn1c(C)nc2cc(C(=O)N/N=C/c3cccc(O)c3O)ccc21	?	8%	67*	31*	?	?
COc1ccccc1C1c2ccc3ccccc3c2Oc2ncn(CCN(C)C)c(=N)c21 (centres undefined)	13µM*	-31%	-7	-4	?	2.8µM*
Oc1cccc(Nc2nc(-c3ccccc3)nc3ccccc23)c1	3.5µM*	?	-6	6	?	?
Cc1ccccc1-c1nnc(SCCC(=O)N2CCOCC2)o1	23%	23%	70*	23*	.	?
COc1ccc(OC)c(NC(=O)C2COc3ccccc3O2)c1 (centres undefined)	?	0%	3	10	16%	17%
Cc1ccc(C)c(N(CC(=O)Nc2ccc(-c3nc4ccc(C)cc4s3)cc2)S(C)(=O)=O)c1	?	10%	80*	28*	6%	41%
Cc1noc(C)c1S(=O)(=O)N1CCCC(C(=O)NCCC2=CCCCC2)C1 (centres undefined)	-8%	-20%	-8	2	-15%	-14%
COc1ccc(S(=O)(=O)N2CCCCC2)cc1NC(=O)CN(C)C1CCCCC1	11µM*	16%	-11	1	?	?
O=C(Nc1nccs1)c1csc([C@H]2C[C@H](O)[C@@H](CO)O2)n1	.	34%	.	.	.	.
COc1nc(NCc2cccnc2)nc(NC2CCCCC2)n1	14%	40%	35*	71*	14%	-2%
O=C1CC(=O)N(CCNc2ncc(C(F)(F)F)cc2Cl)C(=O)N1	11%	-15%	-8	-4	-6%	6%
